High-throughput results: PubChem, several laboratories
SKKanGAS inh: S. pyogenes SKKanGAS growth inhibitors in kanamycin, primary screen, streptokinase expression inhibitor project, SKKanGAS strain, BacTiter-Glo luminescence; hit rate 1.3% among 300,000; inhibition, % at 7.5 µM; 6 h;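 active means mean replicate score, as percent of positive control median, at least 50; inconclusive means mean below 50 but one replicate at or above 50; inactive means mean and every replicate below 50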;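 further: strain carries kanamycin resistance gene driven by streptokinase promoter and grows in 40 µg/ml kanamycin; loss of luminescence reflects streptokinase promoter inhibition or plain growth inhibition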
tim23-1 inh: growth inhibitors of tim23-1 mutant yeast, primary screen, luminescence, uHTS. S. cerevisiae tim23-1 growth, BacTiter-Glo luminescence, 24 h. inhibition, % at 20 µM. hit rate 1.3% among 330,000;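 active means growth inhibition of the mutant yeast at or above 50%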;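 further: temperature-sensitive mutant grown at 25 °C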
PfHsp90 set2: growth inhibition of PfHsp90-expressing yeast, primary screen, antimalarial PfHsp90 inhibitor project, S. cerevisiae, BacTiter-Glo luminescence, single point, set 2. BacTiter-Glo ATP, 48 h; yeast lacking PDR1 and PDR3 efflux regulators. inhibition, % at 9.4 µM. hit rate 0.32% among 310,000;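 active means every replicate shows inhibition above about 80%, whatever the replicate mean, limit read from the data; inconclusive means mean inhibition reaches the set limit but some replicate falls short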
TIM10 inh: growth inhibitors of isogenic TIM10 control yeast, primary screen, counter-screen for tim10-1 yeast inhibitor project, luminescence, uHTS; hit rate 1.4% among 330,000; AID 463195, 2010; S. cerevisiae TIM10 strain growth, BacTiter-Glo luminescence, 24 h; inhibition, % at 10 µM;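 active means inhibition of 40% or more at the single tested concentration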;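 further: wild-type TIM10 isogenic control strain grown at permissive 25 °C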
V-ATPase pHluor: regulators of yeast V-ATPase proton pumping, primary screen, pHLuorin cytosolic pH fluorescence | S. cerevisiae | response, % at 10 µM | hit rate 0.37% among 350,000; in the data active means response mostly above about 7.3%, no sharp cut-off; inactive means mostly below about 5.4%; further: actives read high
tim10-1 inh: growth inhibitors of tim10-1 mutant yeast, primary screen, luminescence, uHTS | hit rate 2.2% among 330,000 | inhibition, % at 20 µM | S. cerevisiae tim10-1 ts strain growth, BacTiter-Glo, 24 h | AID 463190, 2010;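 active means inhibition of at least 40%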;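 further: mutant grown at 25 °C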
tim10-1 confirm: growth inhibitors of tim10-1 mutant yeast, confirmation, single concentration, luminescence, S. cerevisiae; shares compounds with tim10-1 inh; S. cerevisiae tim10-1 ts strain growth, BacTiter-Glo, 24 h; inhibition, % at 20 µM; hit rate 56% among 7,400;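 active means inhibition of yeast growth at or above a set limit in either of two repeat tests at 20 µM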;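 further: tim10-1 mutant grown at permissive 25 °C to find synthetic lethal compounds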
tim10 confirm: growth inhibitors of wild-type TIM10 yeast, confirmation, counter-screen for tim10-1 synthetic lethality project, single concentration, luminescence, S. cerevisiae. shares compounds with TIM10 inh. S. cerevisiae tim10 strain growth, BacTiter-Glo luminescence, 24 h. inhibition, % at 10 µM. hit rate 63% among 4,600. AID 463215, 2010;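 active means inhibition of yeast growth at or above a set limit in either of two replicates at 10 µM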; further: this counterscreen used the strain with wild-type TIM10
A number is an active result; – = inactive; ? = inconclusive; · = not tested or not shown. In the library only some 4.6% were active in any assay of this set; here they are far more common.

SMILES	SKKanGAS inh	tim23-1 inh	PfHsp90 set2	TIM10 inh	V-ATPase pHluor	tim10-1 inh	tim10-1 confirm	tim10 confirm
O=C(/C=C/c1ccc(-c2ccccc2)o1)c1ccccc1	–	–	–	54.1	–	–	58.6	47.5
COc1cccc(NC(=O)CSc2nnnn2C2CCCCC2)c1	–	–	–	–	–	–	·	·
N/C(Cc1ccc(Cl)cc1Cl)=N\OC(=O)c1ccccc1	–	–	·	86.4	–	65.1	–	84.5
O=C(c1cc(COc2c(F)cccc2F)on1)N1CCC(c2ccccc2F)C1 (stereo not drawn)	–	–	–	–	–	–	·	·
Fc1ccccc1CNC(=S)Nc1cccc(C(F)(F)F)c1	–	–	–	43.1	–	47.1	46.0	–
O=C1C2C3C=CC(CC3)C2C(=O)N1c1ccc(F)cc1 (stereo not drawn)	–	–	–	–	–	–	·	·
COc1ccccc1CNC(=O)COC(=O)c1cnc(C)cn1	·	·	·	·	–	·	·	·
O=C(NC12CC3CC(CC(C3)C1)C2)N(Cc1ccccc1)Cc1ccncc1	–	–	·	44	–	–	·	32
CCOC(=O)c1oc2ccc(CNCCO)c(Cl)c2c1C	–	–	–	–	–	–	·	·
S=C(N/N=C/c1ccco1)NC1CC2CCC1C2 (stereo not drawn)	–	–	–	42	–	51	36	51
S=C(NN=C1C2CC3CC(C2)CC1C3)Nc1ccccc1	–	–	–	51	–	60	46	–
CCOC(=O)CN1C(=O)C(=O)N(Cc2ccccc2F)C1=O	–	–	–	–	–	–	·	·
CC(C)(O)C#Cc1ccc(CN2CCC(n3nccc3NC(=O)C3CC3)CC2)cc1	–	–	–	–	–	–	·	·
Cc1ccc(NC(=O)Nc2cccc([N+](=O)[O-])c2)cc1F	–	–	–	–	–	–	·	·
CCCn1c(SCC(=O)Nc2ccccc2C(=O)OC)nc2c1c(=O)n(C)c(=O)n2C	–	–	–	46.5	–	60.4	45.1	46.4
N/C(=N\OC(=O)CC1CCCCC1)c1ccc(Cl)cc1	–	–	·	44.0	–	42.2	56.8	34.3
O=C(c1ccc2c3n(nc2c1)-c1ccccc1CO3)N1CCOCC1	–	–	–	41	–	48	51	31
Cc1nnc(SCC(=O)N(CCC#N)c2ccc3c(c2)OCCO3)s1	·	–	–	–	–	–	·	·
C/C(=N\NC(=S)NCc1ccccc1)c1ccc2c(c1)OCCO2	–	–	–	46	–	43	49	39
Nc1cccc2c1C(=O)N(C(=O)c1ccco1)C2=O	–	–	–	–	–	–	·	·
Cc1cc2cc(C)c(NCCNC(=O)c3ccccc3Cl)nc2cc1C	–	–	–	44	–	42	–	–
CCS(=O)(=O)N1Cc2ccccc2CC1C(=O)NC(C)C12CC3CC(CC(C3)C1)C2 (stereo not drawn)	–	–	–	46.5	–	41.1	30.5	–
Cc1nn(CC(=O)NCCCN2CCC(Cc3ccccc3)CC2)c(=O)c2cc(-c3ccccc3)nn12	–	–	–	–	–	–	·	·
O=C(Nc1ccc(-n2cccn2)cc1)C1CCCCN1Cc1cccc2c1OCO2 (stereo not drawn)	–	–	–	–	–	–	·	·
CCOc1ccc(Cl)cc1S(=O)(=O)n1nnc2ccccc21	–	–	–	51	–	46	42	–
Cc1cc2ncn(-c3ncnc4sc5c(c34)CCCC5)c2cc1C	–	–	·	–	·	–	·	·
Oc1ccc2ccccc2c1/C=C/c1ccc2c(Br)cc(Br)c(O)c2n1	·	·	–	·	–	·	·	·
